# Tested on: RARg:RXRa (NR concentration 270 nM, RXRa partner concentration 90 nM)
# Experiment: PBM binding z-score (relative to random genomic background probes); higher = stronger binding; sequences stand for … in GC…GCGATTGACAGCGTAGAATGAAGG
# How it was run: (§1)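 Antibodies against each partner of ligand-free nuclear receptor dimers (one per run) detected binding on custom Agilent 4×180K protein-binding microarrays after 1 h incubation. The double-stranded probes had 34-nt variable regions carrying direct-repeat seeds, single-nucleotide variants, half-site ablations and random human genomic background sequences. Binding z-scores, from regression-normalized fluorescence, use the random background probes as reference.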
row,Sequence,PBM binding z-score
1,CCTAGTTGGTCAAGGTCACGCACGCTATAGGTAC,5.21
2,GATACAGGGTCATCTAGAGGCCAGAGTATGGAAA,7.56
3,AGTCAAAGTTCACTAGGTTACGTAAGATTCAGCT,5.33
4,CCAGACAGGTGAAAGGTAACTCACTCTGGTACGC,1.34
5,ATCTCTAGGTGAAAGTTCAGTGAATCCCGAGGAT,2.88
6,CAAACTAGGTCAAGGTCAAATTCGGTTTGTGCCA,6.03
7,CAAACTAGGTCACGAAAGGTCAAAATCGAATGAC,7.53
8,CCTACTGGGCCAAGGTCATTGACCAGTCAAAGCA,3.87
9,TTAACAAGGTGAAAGGTCGTTGATGCACGCCTTG,4.28
10,CCTGCTCGGTCAATGGTCAGCTAAAGCAGCTCGC,1.65
11,CGTCAAAGTTCAAGGTAATGTAACAGAAAGCAGC,5.25
12,CAAACTAGGTCAAAGGTCAAAGACGAGCCAACCA,9.13
13,CCTACTGGGCCATTGAGAGGTCATTGATCATATG,4
14,CCTGCTAGTTCATGGTCAGCTAATCTACAGTATG,0.833
15,TCTAGTTCGTCACGGAGGTCACACACGACGGGTA,4.52
16,AGAATGAGGTTAGCAAAGATCAGGGAAACGCTTG,0.938
17,TAGCCTAGGTCATTCAGGGGCTAGTATAGAAAGC,4.98
18,ACTCGGAGGACAAAGGTAAGAGCTACGCCAGTGA,1.08
19,TCATATAGGTAATCAGGTGAAAGTCCGTAAGTTA,0.361
20,CCTACTGGGCCAAAGGTCATTGACTCCAATGCTC,5.6

row,Sequence,PBM binding z-score
1,AAATGTAGGTTAAGGGTCATTCAGGTTGGTTCGC,4.73
2,GGAACTAGGGCAAAGTTGATAGCATCTGTCGACG,1.07
3,CAAACTAGGTCAAGGGGTCAAAGTCCGCTTCCCG,8
4,ATCGAAAGGTCGTGAGGTGAGTACACAGAAAGGC,4.77
5,CGAACTAGTTCAAGGACAGTGAATCTCCGCACGC,0.588
6,CCTGCTAGTTCAATGGTCAGCTAAAGCAGCTCGC,0.412
7,ATATGTAGGTTAGCGGGGGTCATTCAGACTAGGC,5.25
8,CGTCCAAGGTCAGCAGGTGAGTGAAAGCGACGTG,5.23
9,TAGCCTCGGTCATTGGGCCAGTATAGTACGCATC,1.54
10,GCTAGTTGGTCAGTAAATGGTCACACACCGGTCG,0.401
11,AGACAAAGTTCAGGACGAGGTAACGTAAAGCACG,4.75
12,CGCACTAGGTCATTGACAGGACAGTGAATAGTAA,4.77
13,ATGGAAAGGTCGTGAGGTGAGTATACAGAAAGGC,4.95
14,ATATCTAGGTAAAAGTTCAGTGAATCCCGAGGAT,2.11
15,CCTACTGGGCCGAGGTCATTGATCAGTCAAAGCA,4.27
16,TTACCAAAGTGAAAGGTCGTTGATGCACGCCTTG,1.64
17,CCTAGTAGGTTATGGGGCATTCAGGCAACGGTGA,0.878
18,AGTCAAAGTTCATCTGGGTAACGTAAGATATGCT,5.32
19,TCTTGTAGATCAAAGGTCAAGAAAGCCGAAGCCT,5.63

# Tested on: RARg homodimer (NR concentration 270 nM)
# Experiment: as above
# How it was run: as §1
row,Sequence,PBM binding z-score
1,CCTAGTTGGTCAAGGTCACGCACGCTATAGGTAC,5.57
2,GATACAGGGTCATCTAGAGGCCAGAGTATGGAAA,5.37
3,AGTCAAAGTTCACTAGGTTACGTAAGATTCAGCT,6.12
4,CCAGACAGGTGAAAGGTAACTCACTCTGGTACGC,0.948
5,ATCTCTAGGTGAAAGTTCAGTGAATCCCGAGGAT,2.27
6,CAAACTAGGTCAAGGTCAAATTCGGTTTGTGCCA,6.67
7,CAAACTAGGTCACGAAAGGTCAAAATCGAATGAC,8.09
8,CCTACTGGGCCAAGGTCATTGACCAGTCAAAGCA,3.66
9,TTAACAAGGTGAAAGGTCGTTGATGCACGCCTTG,2.1
10,CCTGCTCGGTCAATGGTCAGCTAAAGCAGCTCGC,2.47
11,CGTCAAAGTTCAAGGTAATGTAACAGAAAGCAGC,6.13
12,CAAACTAGGTCAAAGGTCAAAGACGAGCCAACCA,7.66
13,CCTACTGGGCCATTGAGAGGTCATTGATCATATG,2.63
14,CCTGCTAGTTCATGGTCAGCTAATCTACAGTATG,1.06
15,TCTAGTTCGTCACGGAGGTCACACACGACGGGTA,4.04
16,AGAATGAGGTTAGCAAAGATCAGGGAAACGCTTG,0.899
17,TAGCCTAGGTCATTCAGGGGCTAGTATAGAAAGC,4.16
18,ACTCGGAGGACAAAGGTAAGAGCTACGCCAGTGA,1.1
19,TCATATAGGTAATCAGGTGAAAGTCCGTAAGTTA,0.3
20,CCTACTGGGCCAAAGGTCATTGACTCCAATGCTC,4.61

row,Sequence,PBM binding z-score
1,AAATGTAGGTTAAGGGTCATTCAGGTTGGTTCGC,3.54
2,GGAACTAGGGCAAAGTTGATAGCATCTGTCGACG,1.15
3,CAAACTAGGTCAAGGGGTCAAAGTCCGCTTCCCG,7.19
4,ATCGAAAGGTCGTGAGGTGAGTACACAGAAAGGC,4.06
5,CGAACTAGTTCAAGGACAGTGAATCTCCGCACGC,0.91
6,CCTGCTAGTTCAATGGTCAGCTAAAGCAGCTCGC,0.679
7,ATATGTAGGTTAGCGGGGGTCATTCAGACTAGGC,4.26
8,CGTCCAAGGTCAGCAGGTGAGTGAAAGCGACGTG,6.27
9,TAGCCTCGGTCATTGGGCCAGTATAGTACGCATC,2.62
10,GCTAGTTGGTCAGTAAATGGTCACACACCGGTCG,0.586
11,AGACAAAGTTCAGGACGAGGTAACGTAAAGCACG,4.73
12,CGCACTAGGTCATTGACAGGACAGTGAATAGTAA,4.46
13,ATGGAAAGGTCGTGAGGTGAGTATACAGAAAGGC,4.67
14,ATATCTAGGTAAAAGTTCAGTGAATCCCGAGGAT,2.05
15,CCTACTGGGCCGAGGTCATTGATCAGTCAAAGCA,3.11
16,TTACCAAAGTGAAAGGTCGTTGATGCACGCCTTG,1.01
17,CCTAGTAGGTTATGGGGCATTCAGGCAACGGTGA,0.852
18,AGTCAAAGTTCATCTGGGTAACGTAAGATATGCT,5.48
19,TCTTGTAGATCAAAGGTCAAGAAAGCCGAAGCCT,5.37

# Source: the supplement of paper PMC6555819
